Assay in all cases: NCI-60 one-dose screen, 48 h (100 = growth as untreated, 0 = no growth, -100 = all killed)
The subject of one experiment is NCI-H226 lung. The settings on record: 10 µM.
In the next experiment the test system is HOP-62 NSCLC. The settings on record: 10 µM.
In a further experiment the test system is NCI-H460 lung. The settings on record: 10 µM.
The test system of the next experiment is A549/ATCC NSCLC. The settings on record: 10 µM.
The next experiment relates to COLO 205 colon. The settings on record: 10 µM.
In another experiment the test system is DU-145 prostate. The settings on record: 10 µM.
A further experiment relates to K-562 leukemia. The settings on record: 10 µM.
Another experiment deals with SF-539 CNS. The settings on record: 10 µM.
Another experiment has as its system M14 melanoma. The settings on record: 10 µM.
The subject of another experiment is HCT-15 colon. The settings on record: 10 µM.
In another experiment the test system is HT29 colon. The settings on record: 10 µM.
The subject of a further experiment is SNB-75 CNS. The settings on record: 10 µM.
A further experiment relates to SNB-19 CNS. The settings on record: 10 µM.
The next experiment has as its system U251 CNS. The settings on record: 10 µM.
The subject of a further experiment is PC-3 prostate. The settings on record: 10 µM.
In a further experiment the test system is LOX IMVI melanoma. The settings on record: 10 µM.
The next experiment relates to MOLT-4 leukemia. The settings on record: 10 µM.
The test system of a further experiment is RPMI-8226 leukemia. The settings on record: 10 µM.
The next experiment relates to SK-OV-3 ovarian. The settings on record: 10 µM.
The subject of another experiment is MDA-MB-468 breast. The settings on record: 10 µM unless noted.

Each structure is given as a SMILES string. Compounds without any hit were thinned out: in the full panel of roughly 83,000, 20% have a hit.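 Cells were grown in 96-well plates and exposed to the test compound at a single concentration for 48 hours; results are reported as percent growth, with values below 10 considered active.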 Unmarked numbers belong to inactive results. The source made the active and inactive calls.

From PubChem BioAssay (NCI) come the findings set out here.

Consider `C#CCOc1cc(N(CC)CC)ccc1C(C(=O)NC(C)(C)C)N(C(=O)C1CCc2cc(F)ccc2O1)c1ccc(F)cc1F` (stereo not given), for which the growth with NCI-H226 lung is 42.9%; in the experiment with HOP-62 NSCLC, 51.6%; in the experiment on NCI-H460 lung, 26.4%; with A549/ATCC NSCLC it was 37.5%; with COLO 205 colon, 25.8%; with DU-145 prostate, 50.1%. For the same compound, the growth is 18.3% in the experiment with K-562 leukemia; 55.9% with SF-539 CNS; 43.3% in the experiment with M14 melanoma; 34.9% in the experiment with HCT-15 colon; 58.3% with HT29 colon; 64.4% in the experiment with SNB-75 CNS. Further, the growth was 39.8% in the experiment on SNB-19 CNS; 27.1% in the experiment with U251 CNS; 15% in the experiment on PC-3 prostate; -5.11% (active) with LOX IMVI melanoma; 6.84% (active) in the experiment on MOLT-4 leukemia; 25.6% in the experiment on RPMI-8226 leukemia. The growth with SK-OV-3 ovarian is 46.8%; in the experiment with MDA-MB-468 breast, 20.9%.
As for `Cn1cc(-c2cc3nc(-c4c[nH]c5ccccc45)cc(N)n3n2)c2cc(Cl)ccc21`, the growth with NCI-H226 lung was -30.4% (active); in the experiment with HOP-62 NSCLC, -86.4% (active); in the experiment with NCI-H460 lung, -58.2% (active); in the experiment on A549/ATCC NSCLC, -84.6% (active); in the experiment on COLO 205 colon, -89.9% (active); in the experiment on DU-145 prostate it was -92.6% (active). For the same compound, the growth in the experiment on K-562 leukemia was 0.698% (active); in the experiment with SF-539 CNS it was -92.5% (active); in the experiment with M14 melanoma, -89.3% (active); in the experiment with HCT-15 colon, -84% (active); in the experiment with HT29 colon, -69.3% (active); in the experiment with SNB-75 CNS, -65.9% (active). For the same compound, the growth with SNB-19 CNS was -78.2% (active); in the experiment with U251 CNS it was -91.8% (active); in the experiment on PC-3 prostate it was -85.3% (active); in the experiment with LOX IMVI melanoma it was -91.6% (active); in the experiment with MOLT-4 leukemia it was -48.8% (active); with RPMI-8226 leukemia it was -25.5% (active). The growth was -94.7% (active) in the experiment on SK-OV-3 ovarian and -85.9% (active) in the experiment with MDA-MB-468 breast.
`COc1ccc(C2OC[C@@]3(C)C4CC[C@]5(C)C(CC=C6C7CC(C)(C)CC[C@]7(C(=O)O)CC[C@]65C)[C@@]4(C)C[C@@H](O)[C@@H]3O2)cc1` (stereo not given in full): the growth is 84.5% in the experiment with NCI-H226 lung; 95.5% in the experiment on HOP-62 NSCLC; 69.1% with NCI-H460 lung; 39% in the experiment on A549/ATCC NSCLC; 78.8% in the experiment on COLO 205 colon; 76.3% in the experiment with DU-145 prostate. Moreover, the growth with K-562 leukemia was 44%; in the experiment with SF-539 CNS, 95.7%; with M14 melanoma, 96.8%; in the experiment on HCT-15 colon, 56%; in the experiment with HT29 colon, 70.8%; in the experiment with SNB-75 CNS, 97%. Also, the growth in the experiment with SNB-19 CNS is 90.9%; with U251 CNS it was 50.7%; in the experiment on PC-3 prostate, 49.2%; in the experiment with LOX IMVI melanoma, 70.8%; in the experiment on MOLT-4 leukemia it was 47.2%; in the experiment on RPMI-8226 leukemia, 40.3%. The growth in the experiment on SK-OV-3 ovarian was 132%; with MDA-MB-468 breast it was 75.9%.
